# Measured values reported in PubChem BioAssay AID2530 (National Center for Advancing Translational Sciences (NCATS), 2010).
# Inconclusive results are not listed. A call without a number means that no potency is given here. The source made the active and inactive calls. Calls follow the shape of the dose curve; as a rule, active = well fitted inhibition curve with a large enough effect; inconclusive = small, poorly fitted or top-dose-only effect; inactive = flat fitted curve, though single readings scatter.
# Target: Luciferin 4-monooxygenase (Photuris pensylvanica) (UniProt Q27757)
# Assay: Secondary Assay for Luciferase (Kinase-Glo TM) Inhibition Counterscreen
# Experimental: NIH Chemical Genomics Center [NCGC] Malcolm Walkinshaw, Hugh Morgan, Linda Gilmore University of Edinburgh, UK MLPCN Grant: 1 R03 MH085697-01 NCGC Assay Overview: Luciferase (Kinase-Glo, Promega Corporation) was assayed for its ability to generate light using ATP and luciferin as substrates. The ATP concentration in the assay (10 uM) was within the linear range of enzyme activity for the assay conditions used. This assay was used as an counter screen for human pyruvate kinase M2 isoform.
# NCGC Assay Protocol Summary: Four uL of substrate mix (final concentration, 50 mM imidazole pH 7.2, 50 mM KCl, 7 mM MgCl2, 10 uM ATP, 0.01% Tween 20, 0.05% BSA) was dispensed into white 1536 well plates. Twenty-three nL of compound was delivered by a pin tool and 2 uL of luciferase detection mix (Kinase-Glo, Promega)) was added. Following 8-minute incubation at ambient temperature, luminescence was measured by a ViewLux (Perkin Elmer) at 5 seconds exposure/plate. Data were normalized to the controls for basal activity (DMSO only) and 100% inhibition (40 uM SIB 1757) and curve fitting was performed using Hill equation.
# Potency is read from the fitted curve at half-maximal effect.
row,Compound,Potency
1,Cc1ccc(C(=O)n2c(N)nc3ccccc32)cc1,11.6 µM (active)
2,C[C@]12CC[C@@H]3c4ccc(O)c(O)c4CC[C@H]3[C@@H]1CC[C@@H]2O,inactive
